Some targets named below: RELARELA (p65 homodimer) (Homo sapiens, UniProt Q04206 1-307); p50p50 homodimer (Homo sapiens, UniProt P19838 7-356); RELB subunit;p50 subunit (Homo sapiens;Homo sapiens, UniProt Q01201;P19838 120-401;7-356).
Holding throughout (experiment): protein binding microarray; high values mean tight binding
Holding throughout (details): dsDNA, one strand shown

The target of a further test is T1, p52p52 homodimer (Homo sapiens, UniProt Q00653 4-332).
T1 sequence: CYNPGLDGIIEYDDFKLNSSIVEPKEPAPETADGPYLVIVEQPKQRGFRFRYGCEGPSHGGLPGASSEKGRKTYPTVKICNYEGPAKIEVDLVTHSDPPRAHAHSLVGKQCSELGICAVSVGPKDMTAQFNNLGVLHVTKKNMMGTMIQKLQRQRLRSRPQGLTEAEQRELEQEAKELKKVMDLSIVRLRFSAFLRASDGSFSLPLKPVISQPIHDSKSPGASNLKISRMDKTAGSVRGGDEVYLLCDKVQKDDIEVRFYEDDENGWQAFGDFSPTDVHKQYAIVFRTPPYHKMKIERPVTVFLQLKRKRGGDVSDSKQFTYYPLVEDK

Test [1] has as its target RELA (p65) subunit of heterodimer;p50 subunit (Homo sapiens;Homo sapiens, UniProt Q04206;P19838 1-307;7-356).
The target in test [2] is RELA (p65) subunit of heterodimer;p52 subunit (Homo sapiens;Homo sapiens, UniProt Q04206;Q00653 1-307;4-332).
In the next test the target is T2, RELB subunit;p52 subunit (Homo sapiens;Homo sapiens, UniProt Q01201;Q00653 120-401;4-332).
T2 sequence 1: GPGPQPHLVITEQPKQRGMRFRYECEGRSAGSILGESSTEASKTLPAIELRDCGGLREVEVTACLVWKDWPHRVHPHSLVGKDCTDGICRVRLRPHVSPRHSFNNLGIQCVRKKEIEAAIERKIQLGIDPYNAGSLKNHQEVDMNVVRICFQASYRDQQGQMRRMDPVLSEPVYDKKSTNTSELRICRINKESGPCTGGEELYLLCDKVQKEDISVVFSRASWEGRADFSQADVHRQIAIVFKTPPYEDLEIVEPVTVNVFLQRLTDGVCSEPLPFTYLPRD
T2 sequence 2: T1 sequence

In test [3] the target is C-Rel subunit;p50 subunit (Homo sapiens;Homo sapiens, UniProt Q04864;P19838 1-285;7-356).
Test [4] has as its target T3, C-Rel subunit;p52 subunit (Homo sapiens;Homo sapiens, UniProt Q04864;Q00653 1-285;4-332).
T3 sequence 1: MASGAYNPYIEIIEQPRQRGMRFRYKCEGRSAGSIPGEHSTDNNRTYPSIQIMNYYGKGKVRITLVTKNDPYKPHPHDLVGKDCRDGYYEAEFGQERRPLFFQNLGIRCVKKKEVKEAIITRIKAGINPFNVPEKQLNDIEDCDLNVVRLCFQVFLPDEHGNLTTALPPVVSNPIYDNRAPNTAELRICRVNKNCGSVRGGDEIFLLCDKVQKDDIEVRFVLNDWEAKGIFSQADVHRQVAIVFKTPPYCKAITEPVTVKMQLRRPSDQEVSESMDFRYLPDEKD
T3 sequence 2: T1 sequence

RELARELA (p65 homodimer), sequence (Q04206 1-307): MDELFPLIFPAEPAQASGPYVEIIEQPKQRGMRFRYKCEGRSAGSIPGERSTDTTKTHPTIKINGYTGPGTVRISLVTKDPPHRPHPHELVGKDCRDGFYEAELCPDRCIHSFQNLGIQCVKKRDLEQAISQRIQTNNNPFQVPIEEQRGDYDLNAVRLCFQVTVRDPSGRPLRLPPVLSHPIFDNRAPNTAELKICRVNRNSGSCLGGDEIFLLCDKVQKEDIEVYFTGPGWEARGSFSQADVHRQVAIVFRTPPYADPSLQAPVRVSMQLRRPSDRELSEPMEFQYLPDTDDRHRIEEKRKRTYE
RELA (p65) subunit of heterodimer;p50 subunit, sequence (Q04206 1-307, chain 1 of 2): as the sequence (Q04206 1-307) above
RELA (p65) subunit of heterodimer;p50 subunit, sequence (P19838 7-356, chain 2 of 2): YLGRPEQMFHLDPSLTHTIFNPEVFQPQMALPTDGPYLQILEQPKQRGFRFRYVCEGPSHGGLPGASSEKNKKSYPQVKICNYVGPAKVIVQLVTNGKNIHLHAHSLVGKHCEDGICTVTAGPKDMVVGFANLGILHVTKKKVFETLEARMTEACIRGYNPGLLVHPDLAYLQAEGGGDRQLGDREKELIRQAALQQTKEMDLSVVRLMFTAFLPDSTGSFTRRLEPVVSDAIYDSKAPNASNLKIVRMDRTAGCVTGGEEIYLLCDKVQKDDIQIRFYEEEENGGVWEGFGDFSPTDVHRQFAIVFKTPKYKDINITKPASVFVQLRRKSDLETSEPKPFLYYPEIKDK
p50p50 homodimer, sequence (P19838 7-356): as the sequence (P19838 7-356, chain 2 of 2) above

For the sequence GAAAAGGCCCC, the binding signal with RELARELA (p65 homodimer) is -0.413 z-score; with p50p50 homodimer, 0.523 z-score; with p52p52 homodimer, 0.108 z-score; in [1] it was 0.289 z-score; in [2] it was 0.416 z-score; with RELB subunit;p50 subunit, 0.151 z-score. Also, the binding signal with RELB subunit;p52 subunit is 0.246 z-score; in test [3], -0.101 z-score; in test [4] it was 0.313 z-score.

On to GGAGTCACCCT, for which the binding signal with RELARELA (p65 homodimer) was -0.674 z-score; with p50p50 homodimer it was -0.676 z-score; with p52p52 homodimer, -0.345 z-score; in test [1], -0.224 z-score; in [2] it was -0.5 z-score; with RELB subunit;p50 subunit, -0.378 z-score. Moreover, the binding signal was -0.661 z-score with RELB subunit;p52 subunit, -0.396 z-score in [3] and -0.585 z-score in test [4].

As to GAGATGATCCT, the binding signal in the test with RELARELA (p65 homodimer) was -0.876 z-score; with p50p50 homodimer it was -1.5 z-score; with p52p52 homodimer, -0.697 z-score; in [1], -0.978 z-score; in test [2], -1.06 z-score; in the test with RELB subunit;p50 subunit, -1.27 z-score. The results for the binding signal (with RELB subunit;p52 subunit; in test [3]; in test [4]) were -1.16 z-score, -1.84 z-score and -1.11 z-score, respectively.

Turning to CGATACACCCT, the binding signal with RELARELA (p65 homodimer) is -0.54 z-score; with p50p50 homodimer, -0.733 z-score; with p52p52 homodimer, -0.36 z-score; in test [1] it was -0.642 z-score; in test [2] it was -0.613 z-score; in the test with RELB subunit;p50 subunit, -0.424 z-score. Further, the binding signal with RELB subunit;p52 subunit is -0.507 z-score; in test [3], -0.73 z-score; in test [4], -0.561 z-score.

For CAAGTTCCCCT, the binding signal with RELARELA (p65 homodimer) came to 0.677 z-score; in the test with p50p50 homodimer it was 1.46 z-score; in the test with p52p52 homodimer it was 2.18 z-score; in [1], 1.97 z-score; in [2], 1.77 z-score; in the test with RELB subunit;p50 subunit, 2.27 z-score. For the same sequence, the binding signal was determined as 2.14 z-score with RELB subunit;p52 subunit, 1.56 z-score in test [3] and 1.84 z-score in [4].

For CGGTTTTTCCC, the binding signal with RELARELA (p65 homodimer) worked out at 3.71 z-score; with p50p50 homodimer it was 0.935 z-score; with p52p52 homodimer, 2.66 z-score; in test [1], 1.81 z-score; in [2], 1.88 z-score; in the test with RELB subunit;p50 subunit, 1.05 z-score. Besides, the binding signal with RELB subunit;p52 subunit came to 1.78 z-score; in test [3], 1.57 z-score; in test [4] it was 2.3 z-score.

Consider AAGATAATCCT, for which the binding signal is -0.605 z-score in the test with RELARELA (p65 homodimer); -1.55 z-score with p50p50 homodimer; -0.666 z-score with p52p52 homodimer; -1.04 z-score in test [1]; -0.884 z-score in test [2]; -1.14 z-score in the test with RELB subunit;p50 subunit. The binding signal is -0.91 z-score in the test with RELB subunit;p52 subunit, -1.26 z-score in test [3] and -0.848 z-score in [4].

On to GAGATACCCCT, for which the binding signal with RELARELA (p65 homodimer) was -0.299 z-score; with p50p50 homodimer, 0.87 z-score; with p52p52 homodimer it was 0.576 z-score; in [1] it was 0.915 z-score; in test [2] it was 1.1 z-score; with RELB subunit;p50 subunit it was 0.817 z-score. In addition, the results for the binding signal (in the test with RELB subunit;p52 subunit; in test [3]; in test [4]) were 1.63 z-score, 0.434 z-score and 0.859 z-score, respectively.

Turning to GAAAATCTCCC, the binding signal is 1.06 z-score in the test with RELARELA (p65 homodimer); 0.914 z-score with p50p50 homodimer; 0.592 z-score in the test with p52p52 homodimer; 0.875 z-score in test [1]; 0.8 z-score in [2]; 1.08 z-score in the test with RELB subunit;p50 subunit. Besides, the binding signal was 0.63 z-score in the test with RELB subunit;p52 subunit, 0.573 z-score in test [3] and 0.538 z-score in [4].

In the case of AGAAAGTCCCC, the binding signal in the test with RELARELA (p65 homodimer) is 1.93 z-score; with p50p50 homodimer, 1.38 z-score; in the test with p52p52 homodimer, 2.13 z-score; in test [1], 1.84 z-score; in [2], 1.96 z-score; in the test with RELB subunit;p50 subunit, 2.19 z-score. For the same sequence, the figures for the binding signal (with RELB subunit;p52 subunit; in test [3]; in test [4]) were 1.93 z-score, 1.62 z-score and 1.91 z-score, respectively.

Turning to AAAAGGATCCT, the binding signal is -0.683 z-score with RELARELA (p65 homodimer); -1.24 z-score with p50p50 homodimer; -0.703 z-score in the test with p52p52 homodimer; -1.11 z-score in test [1]; -1.09 z-score in test [2]; -1.05 z-score with RELB subunit;p50 subunit. Moreover, the binding signal in the test with RELB subunit;p52 subunit is -0.866 z-score; in [3], -1.6 z-score; in [4], -0.998 z-score.

On to GGGGTACTCCT, for which the binding signal with RELARELA (p65 homodimer) is 0.917 z-score; in the test with p50p50 homodimer, 0.595 z-score; in the test with p52p52 homodimer it was 0.756 z-score; in test [1] it was 0.47 z-score; in test [2] it was 0.851 z-score; with RELB subunit;p50 subunit, 0.471 z-score. The binding signal amounted to 0.712 z-score with RELB subunit;p52 subunit, 0.395 z-score in [3] and 0.674 z-score in test [4].

AGAAAAGCCCC: the binding signal with RELARELA (p65 homodimer) was 1.13 z-score; in the test with p50p50 homodimer it was 0.938 z-score; with p52p52 homodimer, 2.07 z-score; in test [1], 1.57 z-score; in test [2], 1.76 z-score; in the test with RELB subunit;p50 subunit, 1.77 z-score. For the same sequence, the results for the binding signal (with RELB subunit;p52 subunit; in test [3]; in test [4]) were 1.57 z-score, 0.96 z-score and 1.65 z-score, respectively.

AAGATCGTCCC: the binding signal is 0.328 z-score with RELARELA (p65 homodimer); 0.168 z-score with p50p50 homodimer; 0.307 z-score with p52p52 homodimer; -0.197 z-score in test [1]; -0.135 z-score in test [2]; 0.309 z-score in the test with RELB subunit;p50 subunit. The binding signal in the test with RELB subunit;p52 subunit is 0.078 z-score; in test [3], 0.266 z-score; in test [4], -0.166 z-score.

In the case of GGGTGCTCCCT, the binding signal with RELARELA (p65 homodimer) is -0.519 z-score; with p50p50 homodimer, 0.136 z-score; with p52p52 homodimer it was 0.0774 z-score; in [1], -0.166 z-score; in test [2], 0.115 z-score; with RELB subunit;p50 subunit, -0.21 z-score. In addition, the binding signal is -0.168 z-score with RELB subunit;p52 subunit, -0.0364 z-score in test [3] and 0.178 z-score in test [4].
